# Reference: the supplement of paper PMC10338343
# ± gives the standard deviation.
# Tested on: MILI (PIWIL2) piRISC loaded with L1MC piRNA (26 nt)
# Assay: pre-steady-state target cleavage rate (min^-1); guide: L1MC piRNA 5'p-UAACUAAAUACUAUGCAAGCUGUAGG; MIWI and MILI are mouse PIWI proteins and EfPiwi is from a freshwater sponge; tags in brackets are library labels; higher = faster piRNA-guided slicing of the target
# Conditions: auxiliary factor: 500 nM mouse GTSF1
# In short: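 Cleave-'n-Seq: a transcribed, DNA-blocked target RNA library (0.1 nM) was mixed with 1 nM active affinity-purified piRISC carrying one synthetic guide, with or without 500 nM GTSF1 partner protein, in HEPES–potassium acetate buffer at 33 °C for 0–8 or 0–960 min. Uncleaved targets were sequenced and normalised to depth and to weakly complementary targets. Three trials were pooled, and k3 was capped at 0.0001 min^-1. The pre-steady-state cleavage rate came from a burst-and-steady-state fit.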
row,Sequence,pre-steady-state target cleavage rate
1,UCCUCCUACAGCUUGCAUUCUAUUUUCAAA,0.0147 ± 0.0054
2,UCCUGGAUCAGCAAGCAUAGUAUUUACAAA,0.108 ± 0.023
3,UCCUGGAACAGCUUGCAUAGUAUUAACAAA,0.104 ± 0.029
4,UCCUCCUACAGCAUGCAUAGUAUUUUCAAA,0.138 ± 0.03
5,UCCUGGAUGUCGAUGCUUAGUAUUUAGUAA,0.0164 ± 0.0045
6,UCCUCCUACAGCUUGGAUAGUAUUUAGAUA,0.139 ± 0.019
7,UCCUGGAUCAGCUUGCAUAGUAAAUAGUAA,0.196 ± 0.033
8,UCCUGGAUGUGCUUGCAUAGUAUAUAGAUA,0.00547 ± 0.0037
9,UCCUGGAUGAGCUUGCAUAGUAUUUUCAUA,0.0108 ± 0.0059
10,UCCUGGUACAGCUUGCAUAGUAAAAACAAA,0.0104 ± 0.0051
11,UCCUGGAUGAGCUUGCAUAGUAUUAUGAAA,0.00473 ± 0.0045
12,UCCUCCUACAGCUACGAUAGUAUUUACAAA,0.0587 ± 0.019
13,UCCUGGAUGUCGAAGCAUAGUAUUUCAGUUA,0.0176 ± 0.0068
14,UCCUGGAUGUCGAUGCAUAGUAUUCAGUUA,0.0263 ± 0.0083
15,UCCUGGAUGUCGAACGUAUCUAUUUAGGUA,< 0.0001
16,UCCUGGAUGUCCUUGCAUAGUAUUAAGUAA,0.0433 ± 0.013
17,UCCUGGAUGUCGAUGCAUAGUAUUGUAGUUA,0.0505 ± 0.016
18,UCCUCCUACUCGUUGCAUAGUAUUUACAAA,0.0372 ± 0.012
19,UCCUGGAACAGGAAGCAUAGUAUUUACAAA,0.061 ± 0.02

row,Sequence,pre-steady-state target cleavage rate
1,UCCUGGAUGAGCUUGCAUAGUAUAAUGUAA,0.00667 ± 0.0048
2,UCCUGGAUGUCCUAGCAAAGUAUUUAGUUA,0.00585 ± 0.0032
3,UCCUGGUACAGCUUGCAUAGUUAUUAGUAA,0.01 ± 0.0044
4,UCCUGGUACAGCUUGCAUAGUAUUGUAGUUA,0.233 ± 0.055
5,UCCUGCUACAGGAUGCAUAGUAUUUUCAAA,0.0053 ± 0.0038
6,UCCUGGAACAGCUUGCAUAGAUUUUAGUAA,0.0259 ± 0.0091
7,UCCUGGAACAGCUUGGAUAGAAUUUAGUUA,0.0521 ± 0.013
8,UCCUGGAUGAGCUUGGAUAGUAUUUAGAUA,0.0187 ± 0.0061
9,UCCUGGAUCAGCUUGCAUGUAUUUAGUUA,0.041 ± 0.0073
10,UCCUGGUACAGCUUGCAUAGAAUUUAGAUA,0.0253 ± 0.013
11,UCCUGGAUGUCCUAGCAUAGUAUUUAGAUA,0.0302 ± 0.007
12,UCCUGGAUGUGCUUGCAUUCUAUUUAGUUA,0.0101 ± 0.004
13,UCCUGGAACACGAUGCAUAGUAUUUUCAAA,0.0494 ± 0.017
14,UCCUGGAUGUCGAAGCAUAGUAUUUAGUAA,0.0199 ± 0.0047
15,UCCUCCUACAGCUUGCAUAGAAUAUAGUUA,0.0822 ± 0.019
16,UCCUCCUACAGCUUCGUUAGUAUUUAGUAA,0.186 ± 0.026
17,UCCUGGUACAGCUUGCAUAGUUUUUAGAUA,0.0378 ± 0.017
18,UCCUGGAUGUCGAUCCAUAGUAUUUAGUUA,0.00686 ± 0.0039
